# High-throughput results: PubChem, several laboratories
# MazEF act: MazEF (E. coli) toxin RNase activation; P0AE70; FAM/BHQ RNA-DNA oligo cleavage fluorescence, 5 h; activation, % at 20 µM; 350,000 tested, 0.32% active; AID 504720; in the data active = activation above about 50%
# Target sequence (P0AE70 whole entry, looked up): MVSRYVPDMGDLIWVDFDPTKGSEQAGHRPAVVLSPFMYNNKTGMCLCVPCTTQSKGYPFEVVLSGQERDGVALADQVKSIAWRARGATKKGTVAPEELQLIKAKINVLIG
# VHR inh abs: DUSP3 (human) phosphatase inhibition; inhibition, % at 13.3 µM; 290,000 tested, 0.52% active; recombinant VHR phosphatase, pNPP absorbance; in the data active = inhibition above about 50%
# Target sequence (P51452 whole entry, looked up): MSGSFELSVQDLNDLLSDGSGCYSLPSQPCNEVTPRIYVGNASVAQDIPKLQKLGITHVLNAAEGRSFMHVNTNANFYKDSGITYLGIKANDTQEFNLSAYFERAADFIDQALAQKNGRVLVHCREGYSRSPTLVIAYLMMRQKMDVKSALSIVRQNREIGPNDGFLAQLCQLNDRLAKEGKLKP
# Anthrax LF inh2: anthrax lethal factor protease inhibition; AID 588501; multiplex microsphere protease cleavage assay, LF; 360,000 tested, 0.12% active; inhibition, % at 10 µM; P15917; note: plate controls were buffer without enzyme for full effect and enzyme alone for no effect
# BoNT-F LC inh: BoNT F light chain protease inhibition. Multiplex microsphere protease cleavage assay, flow cytometry. inhibition, % at 10 µM. 360,000 tested, 0.22% active. AID 588497; in the data active = inhibition above about 35%, passing the limit was not always enough; inconclusive = no clear call, values can overlap the other calls; note: plate controls were buffer without enzyme for full effect and enzyme alone for no effect
# Autofluor counter: counter-screen for toxin protease inhibitors: compound fluorescence. fluorescence intensity (no concentration beside the values). compound autofluorescence counterscreen, microsphere flow cytometry; stronger effect = higher value. AID 624483. 360,000 tested, 3.1% active; in the data active = fluorescence intensity above about 16000; inconclusive = no clear call, values can overlap the other calls
# BoNT-A LC inh2: inhibitors of Botulinum neurotoxin A light chain protease. multiplex microsphere protease substrate cleavage, flow cytometry. inhibition, % at 10 µM. 360,000 tested, 0.17% active. AID 588499; note: plate controls were buffer without enzyme for full effect and enzyme alone for no effect
# * hit, by the source's call; ? = inconclusive; . = no result given. In the library only some 4.1% were active in any assay of this set; here they are far more common. Cut-off read from the data, not from the text of the source, unless noted: active = inhibition above about 30%; inconclusive = no clear call, values can overlap the other calls; inactive = below that.
SMILES,MazEF act,VHR inh abs,Anthrax LF inh2,BoNT-F LC inh,Autofluor counter,BoNT-A LC inh2
CC(C)n1nnnc1C1c2ccccc2C(=O)N1CCc1c[nH]c2ccccc12 (configuration not stated),.,.,-3.0,-4.1,4267,-0.5
Cc1cccc(-n2c(SCC(=O)c3c(N)n(C4CC4)c(=O)[nH]c3=O)nnc2N2CCOCC2)c1,4.3,.,0.9,-0.5,4932,3.2
CCOC(=O)c1c(NC(=O)CSc2nc3ccccc3s2)sc(C)c1C,-5.5,14.0,-0.6,22.3,?,5.9
O=C1NCN(C2CCCCC2)CN1,7.3,.,3.2,1.0,4090,0.5
COc1ccccc1NS(=O)(=O)c1cc(C(=O)NCc2ccco2)ccc1C,0.1,35.1,1.9,16.2,17992*,9.1
COc1ccc(NS(=O)(=O)c2cc3c(cc2C)N(C(C)=O)CCO3)c(OC)c1,0.3,5.5,-3.1,-11.9,6475,-0.4
CCc1c(C)nc2c(-c3ccccc3OC)c(C)[nH]n2c1=O,19.0,45.8,-7.6,5.3,3215,1.2
COC(=O)Nc1ccc(S(=O)(=O)N2CCCC(C(=O)NCC3CCCO3)C2)cc1 (configuration not stated),3.8,.,1.6,-6.2,3743,-0.6
CC(C)NC(=O)COc1ccc(S(=O)(=O)N2CCCC2)cc1,4.1,-16.2,-9.5,-7.5,4100,-1.6
Cc1ccsc1CN1CCN(c2ccccn2)CC1,3.4,7.2,-1.8,8.3,21639*,3.2
CCc1[nH]nc(C(=O)N2CCCC(C(=O)c3cccc(OC(C)C)c3)C2)c1C (configuration not stated),-6.2,55.5*,-3.1,1.6,5820,-1.2
NC(=O)c1ccc(N2CCNC(=O)C2)c([N+](=O)[O-])c1,3.5,1.1,1.4,0.3,6567,-2.4
CCN1CCN(c2ccc(NC(=O)c3cccc4ncccc34)cc2)CC1,2.8,40.5,-11.8,-10.3,22120*,?
NC(=O)c1ccccc1NC(=O)Nc1cccc(Cl)c1,-5.4,1.2,1.0,-5.9,20064*,-1.4
CCOC(=O)C1(C)CCCN1C(=O)c1c(F)cccc1F (configuration not stated),.,.,-8.0,-1.0,4006,-0.1
O=c1[nH]c(O)c(/C=C2\C=Nc3ccc(OCc4ccccc4)cc32)c(=O)[nH]1,846.7*,1.0,7.2,?,3623,-2.0
COc1ccc(-c2cc(C(=O)Nc3ccccc3SC)no2)cc1,-4.5,14.6,-2.0,-6.6,3844,0.8
CC1(C)CC(=O)C2=C(C1)N(Cc1ccc(F)cc1)C(=O)C2(NC(=O)c1cccnc1)C(F)(F)F (configuration not stated),4.8,0.5,-1.3,0.9,20986*,?
C=CCOc1ccc(CC2C(=O)N(C)C(=O)N(C)C2=O)cc1,7.5,-7.3,5.1,-0.1,8987,0.2
COc1ccccc1N1CCN(C(=O)CSc2nc(C)cc(=O)[nH]2)CC1,0.5,14.6,-0.5,-4.7,17183*,-2.3
CCOC(=O)c1[nH]c2ccc(C)cc2c1N,7.3,7.5,1.3,-3.1,22785*,-0.3
O=C(O)C1C=CCC(C(=O)O)C1 (configuration not stated),4.4,.,-2.8,0.7,3838,-0.1
OC1(c2ccc3c(c2)OCO3)CCN(Cc2ccc(F)cc2)CC1,12.4,3.7,-0.5,-2.8,4880,0.7
Cn1c(Cn2nnc(-c3ccccc3)n2)nnc1SCc1ccccc1Cl,-8.8,26.9,-0.8,2.4,16202*,?
Cc1nn(-c2ccccc2)c(C)c1CNC(=O)c1ccc(S(=O)(=O)NCc2ccco2)cc1,-1.4,.,-3.7,-1.9,3841,0.2
COC(=O)c1ccc(CNC(=O)/C=C/c2cc([N+](=O)[O-])ccc2OC(F)F)cc1,17.2,22.8,-4.3,1.3,19547*,2.5
CCOC(=O)C1CCN(C(=O)N(C)C)CC1,-7.2,9.7,-3.4,1.0,23160*,0.1
CCCN1C(=O)/C(=C/c2ccc(N3CCCC3)c(C)c2)NC1=S,-15.8,-2.4,9.1,14.0,18761*,11.1
COc1ccc(NC(=O)c2cccnc2Nc2ccccc2)cc1,12.5,7.8,-0.2,-11.4,23086*,-8.4
COc1ccc(-c2oc3c4c2C(=O)OCCOC4CCC3)cc1 (configuration not stated),.,.,1.1,5.3,5891,0.2
